An excerpt weighted towards active compounds, which were near 3.5% of everything screened.
GPR151 ag: human GPR151 activation; Q8TDV0; PathHunter beta-arrestin GPR151 cells, luminescence; 1% of 650,000 active; activation, % at 11.2 µM; in the data active = activation above about 4.9%
FBW7 activator: human FBW7 E3 ligase activation, primary screen; AlphaScreen FBW7–phospho-cyclin E peptide binding, activator screen; AID 1259310; 0.13% of 650,000 active; normalized activity (activation), % at 26.1 µM; Q969H0; in the data active = normalized activity above about 1.9%;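 also: purified mutant Fbw7 with reduced substrate affinity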
MITF primary: blocks human microphthalmia-associated transcription factor | O75030 | AlphaScreen MITF homodimerization, bead proximity signal | inhibition, % at 2.6 µM | 0.91% of 650,000 active; in the data active = inhibition above about 50%
Target sequence (O75030 whole entry, looked up): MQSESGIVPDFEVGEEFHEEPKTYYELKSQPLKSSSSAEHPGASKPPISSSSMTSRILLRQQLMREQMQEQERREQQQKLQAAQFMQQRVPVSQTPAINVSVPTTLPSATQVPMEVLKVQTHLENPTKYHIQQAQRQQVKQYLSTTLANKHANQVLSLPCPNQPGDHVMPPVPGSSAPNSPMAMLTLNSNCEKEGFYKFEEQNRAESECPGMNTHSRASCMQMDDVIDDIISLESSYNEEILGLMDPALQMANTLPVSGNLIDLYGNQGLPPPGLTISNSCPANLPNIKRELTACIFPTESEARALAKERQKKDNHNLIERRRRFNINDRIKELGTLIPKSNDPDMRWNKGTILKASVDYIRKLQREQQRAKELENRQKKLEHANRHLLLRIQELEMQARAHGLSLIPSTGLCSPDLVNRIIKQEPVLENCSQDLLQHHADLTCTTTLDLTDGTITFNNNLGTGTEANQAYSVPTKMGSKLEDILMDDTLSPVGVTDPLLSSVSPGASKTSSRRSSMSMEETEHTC
TEAD-YAP block: TEAD-YAP interaction inhibition; HEK-TIYL cells, TEAD-Gal4/YAP UAS-luciferase luminescence; inhibition, % at 9.12 µM; 1.4% of 640,000 active; in the data active = inhibition above about 32%
Hits are given with their value; i = inactive.

SMILES | GPR151 ag | FBW7 activator | MITF primary | TEAD-YAP block
CC(C)c1ccc2nc(SCC(=O)N3CC(=O)Nc4ccccc43)c(C#N)cc2c1 | i | i | i | i
CC(C)(C)c1ccc(C(=O)Nc2ccc(NC(=O)c3ccccc3Cl)cc2)cc1 | i | i | i | i
CC1=NN(c2cccc(C(=O)O)c2)C(=O)/C1=C\c1ccc(-c2cccc(C(=O)O)c2)o1 | i | i | 62 | i
COc1ccc(-c2cn3cc(-c4cccc([N+](=O)[O-])c4)nc3n2C)cc1 | i | i | i | 98
CCc1ccc2oc(-c3cc(N)ccc3O)nc2c1 | i | i | i | 38
O=C(O)CCc1ccc(-c2cnn3c(NCc4ccccn4)ccnc23)cc1 | i | i | i | i
Ic1ccc(-c2ncc3ccccn23)cc1 | i | i | i | i
CC(=O)c1ccc(N2CCN(S(=O)(=O)c3ccc4c(c3)CC(C)N4C(C)=O)CC2)cc1 (centres undefined) | i | i | i | 41
COCCNC(=O)c1cnn2c(C)c(Cc3ccccc3C)c(C)nc12 | i | i | i | i
Cc1ccc2c(c1)NC(=O)c1cc(NC(=O)c3ccccc3Br)ccc1O2 | i | i | i | 44
CCn1c(C)[n+](CC)c2ccc(S(=O)(=O)C(F)F)cc21 | i | i | i | i
Cc1ccccc1Nc1nc(-c2c(C)nc3sccn23)cs1 | i | i | i | i
CCN(CC)C(=O)CSc1nc2ccccc2c(=O)n1C1CCCCC1 | i | i | i | i
C/C(=N\NC(=O)c1cc(C)nc2ccccc12)c1ccccc1O | i | i | i | 53.3
COc1cc(C(=O)Nc2cc(C(=O)Nc3ccccc3SC)ccc2N2CC3CC(C2)c2cccc(=O)n2C3)cc(OC)c1OC (centres undefined) | i | i | i | i
O=c1nc(-c2ccccc2)c2ccccc2[nH]1 | i | i | i | i
OCCN1CCN(c2ncnc3ccc(Br)cc23)CC1 | i | i | i | 39
COc1ccc(/C=C2\Oc3cc(OC(=O)c4ccncc4)ccc3C2=O)cc1 | i | i | i | 68
Cc1cc(/C=C2\SC(=Nc3ccccc3)NC2=O)c(C)n1-c1ccccc1 | i | i | i | 53.2
Cc1ccc(C)c(C(Nc2ccccn2)c2ccc3cccnc3c2O)c1 (centres undefined) | i | i | i | 76
CN(C)c1ccc(-c2ccc(OC3CCN(CCc4ccccn4)CC3)cc2)cn1 | i | i | i | 53
CCCCOc1ccc(C(=O)Nc2cccc(O)c2)cc1 | i | i | i | 81.8
COc1cc2ccccc2cc1C(=O)Nc1nc2c(s1)CCCC2 | i | i | i | i
O=C(Cc1ccccc1)N(CCCN1CCOCC1)c1nc2ccccc2s1 | i | i | i | i
CCOc1ccc(CN2CCN(Cc3ccc(SC)cc3)CC2)cc1 | i | i | i | i
SMILES | GPR151 ag | FBW7 activator | MITF primary | TEAD-YAP block
Oc1c(C(c2ccncc2)N2CCCCC2)ccc2cccnc12 (centres undefined) | i | i | 72 | i
CCNc1nc(NCC)n2c(SCC(=O)Nc3ccc(C)cc3C)nnc2n1 | i | i | i | i
O=C(CN1CCN(Cc2ccccc2Cl)CC1)N/N=C\c1c(O)ccc2ccccc12 | i | i | i | 74
Cc1ccc(-c2nc3cc(N)ccc3o2)cc1Cl | i | i | i | i
COc1ccc(N2CC(C(=O)OCC(=O)Nc3cccc(Cl)c3)CC2=O)cc1 (centres undefined) | i | i | i | i
COc1cc(C(=O)N/N=C/c2cccc(OC(=O)N3CCOCC3)c2)cc(OC)c1OC | i | i | i | 58
O=C(Nc1ccc2oc(-c3cccc(F)c3)nc2c1)c1cc([N+](=O)[O-])ccc1Cl | i | i | i | 37
Cc1ccc(-c2ncnn2-c2sc3c(c2C#N)CCCCC3)cc1 | i | i | i | i
Cc1ccccc1OCc1nn(C2c3ccccc3Oc3ccccc32)c(=S)n1C | i | i | i | i
Cc1csc(NC(=O)CSc2nnc(-c3cccnc3)n2-c2ccccc2C)n1 | i | i | i | 62
COc1cccc(C2=Nn3c(nnc3-c3cccc(C)c3)SC2)c1 | i | i | i | 48
Cc1cc(I)cc2c1NC(C(=O)O)C1CC=CC21 (centres undefined) | i | i | i | i
CC(C)(C)c1ccc(C(=O)Nc2cccc3c(=O)[nH][nH]c(=O)c23)cc1 | i | i | i | 76
CC1CC(C(O)c2ccccn2)C(=O)C(C(O)c2ccccn2)C1 (centres undefined) | i | i | i | 40
Cc1cc(N2CCCC2)c(C)cc1C=O | i | i | i | i
O=C(CCl)N(Cc1cccs1)C1CCS(=O)(=O)C1 (centres undefined) | i | i | i | 59.6
O=C(CSc1nnc(-c2ccccc2)o1)c1ccc2c(c1)OCCO2 | i | i | i | i
CC(C)(C)c1ccc(OCC(=O)Nc2nccs2)c(Br)c1 | i | i | i | 90.8
O=C(N/N=C/c1cccnc1)c1cc(I)ccc1Cl | i | i | i | i
CC(=O)c1c(C)[nH]c(C(=O)COC(=O)CCCN2C(=O)c3ccccc3C2=O)c1C | i | i | i | i
CN(c1ncccc1CNc1cc(Nc2ccc3c(c2)CC(=O)N3)ncc1C(F)(F)F)S(C)(=O)=O | i | i | i | 35
CC(C)C(=O)NC(c1ccco1)c1ccc2cccnc2c1O (centres undefined) | i | i | i | 63.6
CN(c1ccccc1)c1ccc(/C=C/[N+](=O)[O-])cc1 | i | i | i | 34
CN(C)CCNCCOCCOc1ccccc1-c1ccccc1 | i | i | i | i
COc1cc(OC)c(S(=O)(=O)N2CCNCC2)cc1NC(C)=O | i | i | i | i
SMILES | GPR151 ag | FBW7 activator | MITF primary | TEAD-YAP block
CC(C)[C@@H](CO)Nc1ccc2ncc(-c3cccc(F)c3)n2n1 | i | i | i | i
NS(=O)(=O)c1ccc(Nc2nccc(-c3cccc(Cl)c3Cl)n2)cc1 | i | 24 | i | i
CCCCOC(=O)CSC1=C(C#N)C(c2ccc(Cl)cc2)CC(=O)N1 (centres undefined) | i | i | i | i
O=C1NC(=Nc2ccc(O)cc2)S/C1=C\c1ccc(F)cc1 | i | i | i | 32.0
CCCNc1nccn2c(-c3cccc(NC(C)=O)c3)cnc12 | i | i | i | 69
Cc1cccc(C)c1N(C)S(=O)(=O)c1ccc2[nH]cc(C(=O)NCc3cccnc3)c(=O)c2c1 | i | i | i | 34
CN=c1scc(-c2ccccc2)n1/N=C/c1ccsc1 | i | i | i | 99
CCOc1ccccc1N(C)S(=O)(=O)c1ccc2[nH]cc(C(=O)NCc3cccnc3)c(=O)c2c1 | i | i | i | 63
Cc1cc(C)nc(NC(c2ccco2)c2ccc3cccnc3c2O)n1 (centres undefined) | i | i | i | i
Cc1nc2scc(C)n2c1C(=O)NC1CCC1 | i | 1.9 | i | i
CC(=O)Nc1ccc(Nc2nc(Nc3ncccn3)nc3c2ncn3-c2ccsc2)cc1 | i | i | i | 49.8
Cc1cc(Nc2cc(Nc3ccccc3C(N)=O)ccn2)ccc1N1CCOCC1 | i | i | i | 34

Assay outcomes deposited in PubChem by The Scripps Research Institute Molecular Screening Center.
